A selection: hits, their analogues and other compounds. The true share with any hit is near 18%.
DT40 TDP1 CPT: qHTS for Inhibitors of human tyrosyl-DNA phosphodiesterase 1 (TDP1): qHTS in cells in presence of CPT; chicken DT40 Tdp1-/-;hTDP1 cells + 20 nM CPT, ATP luminescence, 48 h; Potency, µM (highest dose often 46.2 µM), hits mostly inhibitors; 420,000 compounds, 12% hits; AID 686979, 2013; note: nearly all actives have a fitted effect of over 55% in size
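Chicken DT40 Tdp1-/- cells stably complemented with human TDP1 were seeded at 400 cells/well in medium containing 20 nM camptothecin, exposed to pin-transferred compounds, and grown at 37 °C for at least 48 hr. Viability was read as ATP luminescence.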
TGFb SMAD3 inh: qHTS for Inhibitors of TGF-b; HepG2 CAGA-GFP TGF-b/SMAD3 reporter, GFP fluorescence, 18 h; TGF-beta stimulated, 500 pg/mL final; Potency, µM (highest dose often 46.1 µM), usual class: inhibitors; 410,000 compounds, 1.2% hits; note: nearly all actives have a fitted effect of over 65% in size
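Smad-responsive CAGA-GFP expression was quantified in HEPG2 cells exposed to compounds and 500 pg/mL final TGF-beta for 18 h at 37 degrees C; unstimulated wells defined full inhibition.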
HepG2 viability: qHTS for Inhibitors of TGF-b: Cytotox Counterscreen. Potency, µM (series often up to 46.1 µM), actives largely listed as cytotoxic. 410,000 compounds, 0.76% hits. AID 588856, 2011. HepG2 CAGA-GFP viability, ATP luminescence, 18 h
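CellTiter-Glo luminescence gave cytotoxicity after 18 hours at 37 degrees C. The cells were HepG2 CAGA-GFP in 1% FBS DMEM, stimulated with 500 pg/mL TGF-beta after compound addition. %Activity was normalised to no-cell wells (complete cell-killing) and DMSO (no toxicity), and curves were fitted and classified.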
TDP1 cell noCPT: qHTS for Inhibitors of human tyrosyl-DNA phosphodiesterase 1 (TDP1): qHTS in cells in absence of CPT | DT40 Tdp1-/- hTDP1 cells, no CPT, ATP luminescence, 48 h | Potency, µM (top dose mostly 46.2 µM), hits mostly inhibitors | 420,000 compounds, 15% hits | AID 686978, 2013; note: nearly all actives have a fitted effect of over 55% in size
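Growth of hTDP1-complemented DT40 Tdp1-knockout cells is measured by ATP luminescence after at least 48 hr compound exposure at 37 °C, with DMSO substituting for the 20 nM CPT used in the parallel screen.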
IL1B secr inh: qHTS for Inhibitors of Inflammasome Signaling: IL-1-beta AlphaLISA Primary Screen; activity change, % at 57.5 µM; THP-1 LPS/ATP IL-1B secretion, AlphaLISA, 16 h; hits give low values; AID 743279, 2014; 360,000 compounds, 4.7% hits; in the data active = activity change below about -50%; inconclusive = mostly about -30% to -49%
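Secreted IL-1B measured by AlphaLISA bead assay after 16 h compound exposure of THP-1 cells; compounds (final up to 57.5 uM) added 1 h before LPS (250 ng/mL) and ATP (1.25 mM) stimulation; lower signal means less secretion.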
TDP1 block: qHTS Assay for Inhibitors of Tyrosyl-DNA Phosphodiesterase (TDP1) | recombinant TDP1, AlphaScreen DNA substrate cleavage | Potency, µM (highest dose often 130 µM), usual class: inhibitors | Tyrosyl-DNA phosphodiesterase 1 (Homo sapiens), Q9NUW8 | 350,000 compounds, 0.28% hits | AID 485290, 2010; note: nearly all actives have a fitted effect of over 40% in size
Target sequence (Q9NUW8 whole entry, looked up): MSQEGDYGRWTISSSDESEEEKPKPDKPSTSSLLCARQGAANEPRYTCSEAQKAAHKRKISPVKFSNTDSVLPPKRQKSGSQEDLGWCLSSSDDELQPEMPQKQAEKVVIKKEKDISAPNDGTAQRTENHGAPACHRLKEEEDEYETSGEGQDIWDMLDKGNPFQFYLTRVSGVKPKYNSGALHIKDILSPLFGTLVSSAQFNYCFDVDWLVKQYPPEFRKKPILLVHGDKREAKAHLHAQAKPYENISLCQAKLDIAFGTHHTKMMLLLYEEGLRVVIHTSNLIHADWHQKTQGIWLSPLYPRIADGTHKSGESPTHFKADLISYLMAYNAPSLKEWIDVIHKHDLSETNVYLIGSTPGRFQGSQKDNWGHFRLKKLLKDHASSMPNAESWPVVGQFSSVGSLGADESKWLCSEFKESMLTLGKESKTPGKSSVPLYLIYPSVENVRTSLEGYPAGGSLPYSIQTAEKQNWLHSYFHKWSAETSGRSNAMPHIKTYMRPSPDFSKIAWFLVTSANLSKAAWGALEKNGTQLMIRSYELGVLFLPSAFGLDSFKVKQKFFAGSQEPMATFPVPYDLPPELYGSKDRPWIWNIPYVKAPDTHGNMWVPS
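Enzyme-compound mixtures sat 15 min at room temperature, followed by a 5 min reaction with 15 nM final substrate and 10 min with AlphaScreen beads. Recombinant human Tdp1 was used at 1 nM final.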
Numbers stand for hits; i = inactive; ? = inconclusive; nt = not tested or not shown; [ ] = dose if it differs, or a comment. Unless noted, calls come from the whole dose curve; as a rule, active = well fitted curve in the direction sought with a large enough effect; inconclusive = small, poorly fitted or top-dose-only effect, or another doubt; inactive = no such curve, though single readings can be large; an effect the other way counts as inactive or inconclusive.

SMILES | DT40 TDP1 CPT | TGFb SMAD3 inh | HepG2 viability | TDP1 cell noCPT | IL1B secr inh | TDP1 block
Cc1cc(C)n2nc(C(=O)NC3CCCc4ccccc43)nc2n1 (stereo not given) | i | i | i | i | i | i
O=C(Cc1ccccc1)NCC(=O)N1CCN(c2ccc(F)cc2)CC1 | i | i | i | ? | i | nt
CCN(CC)CC(=O)c1c(C)n(C)c2ccc(OC)cc12 | i | i | i | i | nt | nt
CCC(=O)C1CCCN(C(=O)c2ccc3nc(-c4cccc(OC)c4)oc3c2)C1 (stereo not given) | ? | i | i | ? | i | i
COc1ccccc1NC(=O)c1nnn(Cc2ccccc2)c1NC(=O)C(F)(F)F | ? | i | i | 29.1µM | i | i
O=C(NCC(=O)N1CCN(S(=O)(=O)c2cccc(F)c2)CC1)c1ccc(Br)o1 | i | i | i | i | i | i[0.505 µM]
CCc1nc2ccc(C(=O)N(C)Cc3ccco3)cn2c1N(C)CCCc1ccccc1 | 16µM | ? | i | 16µM | ? | nt
O=C1/C(=C\c2ccco2)CCC/C1=C\c1ccco1 | 16.4µM | i | i | ? | -64.4 | i
O=C(Nc1ccncc1)c1ccc(Cl)c(S(=O)(=O)N2CCc3ccccc32)c1 | 9.2µM | i | i | 7.3µM | ? | i
COc1ccccc1CNC(=O)c1ccc(Cl)c(NC2=NC3CS(=O)(=O)CC3S2)c1 (stereo not given) | i | i | i | i | i | nt
C#CCN(C[C@@H]1[C@@H](OC(=O)NCc2ccc(OC)c(OC)c2)[C@@H](OC(=O)NCc2ccc(OC)c(OC)c2)Cn2c(=O)n(CCCCCC)c(=O)n21)S(=O)(=O)c1ccc(C)cc1 | i | i | i | i | i | nt
Cc1cccc(-n2cnc3cc(C(=O)NCc4ccccc4Cl)ccc32)c1 | 16µM | ? | i | ? | nt | i
Cc1ccc(C)c(NC(=O)CSc2nnc(-c3cc4occc4n3C)n2-c2ccccc2C)c1 | ? | i | i | ? | nt | i
CC(=O)c1cccc(NC(=O)COC(=O)c2ccc(S(C)(=O)=O)c([N+](=O)[O-])c2)c1 | 6.3µM | 10µM | i | 10µM | -89 | i
O=C(Cn1c(=O)n(-c2ccc(F)c(Cl)c2)c(=O)c2sc3ccccc3c21)NC1CCCCC1 | i | i | i | i | nt | i
OCCC#Cc1ccc(CN2CCN(CCc3ccccc3)C(CCO)C2)cc1 (stereo not given) | i | i | i | i | i | nt
COc1ccc(-c2nc3c(c(=O)[nH]c(=O)n3Cc3ccccc3)n2C)cc1 | i | i | i | i | i | i
O=C(Nc1ccc2c(c1)OCO2)N1CCN(c2cccc(C(F)(F)F)c2)CC1 | 9.2µM | ? | i | 21µM | i | i
COC(=O)c1ccc(NC(=O)CSc2nc3cccnc3n2C)cc1 | ? | i | i | 16µM | i | i
CC1=C(C(=O)Nc2cc(C(=O)N3CCN(c4ccc(Cl)cc4)CC3)ccc2C)SCCO1 | 18.4µM | i | i | 14.6µM | i | nt
CCN1CCN(Cc2c(O)ccc3c(C)c(-c4ccccc4)c(=O)oc23)CC1 | ? | i | i | 16µM | nt | i
COc1ccc(OC)c(NC(=O)c2c(NCc3ccc(C)o3)sc3c2CCCCC3)c1 | 6.5µM | ? | i | 7.3µM | nt | i
CC(C)c1ccc2[nH]c(O)c(N=NC(=O)c3ccc(CSc4nncn4C)cc3)c2c1 | 23.1µM | i | i | 16.4µM | ? | i
CC1CCCCC1NC(=O)COC(=O)c1c2c(nc3ccccc13)/C(=C\c1ccco1)CC2 (stereo not given) | 29.1µM | i | i | 23.1µM | ? | nt
Cc1cccc(NC(=O)[C@H](Cc2ccccc2)NC(=O)[C@@H]2Cc3ccccc3CN2)c1 | i | i | i | i | i | i
SMILES | DT40 TDP1 CPT | TGFb SMAD3 inh | HepG2 viability | TDP1 cell noCPT | IL1B secr inh | TDP1 block
Cc1ccccc1Nc1nc(N)nc(CSc2nc3ccccc3c(=O)n2C)n1 | 9.2µM | ? | i | 8.2µM | -52.7 | i
COc1ccc(C(=O)Nc2cccc(S(=O)(=O)NC3=NCCC3)c2)cc1OC | i | i | i | i | i | i
C[C@@H]1CN([C@@H](C)CO)C(=O)c2c(c3ccccc3n2C)-c2ccccc2CO[C@H]1CN(C)C(=O)[C@H](Cc1ccccc1)N(C)C | ? | ? | i | 20.6µM | i | nt
Cc1cccc(C)c1NCC(=O)N1CCN(Cc2ccccc2)CC1 | ? | i | i | ? | i | nt
O=C(NCCc1csc2nc(-c3ccccc3F)nn12)c1ccco1 | i | i | i | i | nt | i
Cc1nc(C(=O)Nc2cc(F)cc(Cl)c2)sc1C1(C)CC(c2ccccc2)=NO1 (stereo not given) | 16.4µM | ? | i | 20.6µM | ? | nt
CC(Oc1ccc(F)cc1)C(=O)Nc1nc(-c2ccccn2)cs1 (stereo not given) | 1.3µM | ? | i | 5.2µM | -102 | nt
c1ccc2cc(Sc3ncnc4c3oc3ccccc34)ccc2c1 | ? | i | i | ? | i | i
CCOC(=O)C1=C(C)Nc2[nH]c(=O)[nH]c(=O)c2C1c1cccs1 (stereo not given) | i | i | i | i | i | i
COc1ccc(NS(=O)(=O)c2c(C)cc(C)cc2C)cc1 | ? | i | i | ? | i | i
Cc1nn2c(-c3cccc(NC(=O)CSc4nc5ccccc5o4)c3)nnc2c2ccccc12 | 11.6µM | ? | i | 7.31µM | i | i
Cc1nc(N2CCOCC2)c2nc(-c3ccccc3)n(CCCN3CCOCC3)c2n1 | nt | nt | nt | nt | nt | i
CCOc1ccccc1NC(=O)COC(=O)/C=C/c1cccs1 | i | i | i | 18.4µM | i | i
CCCCN1CC(=O)N2[C@H]3c4ccc(OC)cc4OC[C@@H]3[C@H](C(=O)OCC)[C@]2(C)C1=O | i | i | i | i | i | i
Cc1ccc(Cn2c(=O)n(Cc3ccccc3Cl)c(=O)c3cccnc32)cc1 | i | i | i | ? | nt | i
CCCCNC(=O)C1CCCN(S(=O)(=O)c2c(C)noc2/C=C/c2cccs2)C1 (stereo not given) | ? | ? | i | 13µM | ? | nt
Cc1noc(NS(=O)(=O)c2ccc(NC(=O)C34CC5CC(C3)CC(n3cnc(Cl)n3)(C5)C4)cc2)c1C | i | ? | i | i | i | i
Cc1cc(C)c2ccc3c(C)c(C)nc3c2[nH]1 | ? | i | i | 21µM | i | i
CCc1ccc(S(=O)(=O)N2c3ccc(C)cc3C3CN(C)CCC32)cc1 (stereo not given) | ? | i | i | ? | -51.5 | i
C[C@@H]1CC[C@H]2C(=O)NC[C@@H](O)CN2[C@@H]1c1ccc(Br)cc1 | nt | nt | nt | nt | nt | i[21 µM]
COC(=O)C(NC(=O)CCc1c(C)nc2cc(-c3cccc(F)c3)nn2c1C)C(C)C (stereo not given) | ? | ? | i | 18µM | nt | i
O=C(/C=C/[C@H]1O[C@@H](n2cnc3c(NC(=O)c4ccccc4)ncnc32)[C@H](O)[C@@H]1O)NCCCc1ccccc1 | i | i | i | i | i | nt
Cc1nn(C)c(C)c1NC(=O)COc1ccccc1C#N | i | i | i | i | i | i

Source: PubChem BioAssay (National Center for Advancing Translational Sciences (NCATS))
